Experimental findings from PubChem BioAssay (Tox21) are described below.

Experiment [1] is described as follows: qHTS assay to identify small molecule agonists of the estrogen receptor alpha (ER-alpha) signaling pathway in the presence of an antagonist - cell viability counter screen (AID 1259386).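 Note: series mostly up to about 92 µM; cells exposed to compounds for 22 h at 37 °C before the viability read; nearly all actives have a fitted effect of over 30% in size.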 Put shortly:
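Cells are starved of estrogens for 5 days in charcoal-stripped serum, seeded for 24hr and co-treated with ICI-182,780 (10.0nM final) and test compounds. After 22hr at 37C, viability is read as CellTiter-Fluor fluorescence.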
A general note: qHTS replaces the single test concentration by a dilution series.

For experiment [2], the target named is Progesterone receptor (Homo sapiens) (UniProt P06401). The experiment can be described thus: qHTS assay to identify small molecule agonists of the progesterone receptor (PR) signaling pathway (AID 1346784; calls by dose curve; note: nearly all actives have a fitted effect of over 30% in size). The gist of the method: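 Fluorescence from LiveBLAzer B/G FRET substrate cleavage (2 hr, RT) reported PR activation in PR-UAS-bla HEK 293T cells treated 16 hr at 37C/5% CO2 with compounds; medium contained 2% charcoal-stripped FBS.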

Experiment [3] in a line: qHTS assay to identify small molecule antagonists of the progesterone receptor (PR) signaling pathway - cell viability counter screen (AID 1346798). Note: nearly all actives have a fitted effect of over 50% in size. Note: potency is the fitted concentration of half-maximal effect. The gist of the method: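 CellTiter-Glo luminescence; PR-UAS-bla HEK293T, 3,000 cells/well; compound + R5020, 16 hr, 37C/5% CO2; 30 min RT before read.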
The nature of experiment [4]: qHTS assay to identify small molecule antagonists of the TGF-beta/Smad signaling pathway - cell viability counter screen (AID 1346824). Note: nearly all actives have a fitted effect of over 50% in size. Put shortly:
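Cytotoxicity counter-screen run in the same wells as the beta-lactamase Smad reporter read: CellTiter-Glo luminescence after 30 min at room temperature. HEK 293T SBE-bla cells had 5 hr compound exposure at 37 C with TGF-beta1 (0.25 ng/mL stock).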

Experiment [5] is described as follows: qHTS assay to identify small molecule agonists of the TGF-beta/Smad signaling pathway - cell viability counter screen (AID 1346829). Note: top concentration of the series differs between compounds; nearly all actives have a fitted effect of over 45% in size. Put shortly:
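Compound-treated SBE-bla HEK 293T cells (5 hr, 37 C) were assessed for viability with CellTiter-Glo in parallel with the reporter read.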

Experiment [6] is described as follows: Human pregnane X receptor (PXR) small molecule agonists, qHTS cell viability counter screen (AID 1346977). Note: nearly all actives have a fitted effect of over 50% in size. Note: potency is the fitted concentration of half-maximal effect. The gist of the method:
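Viability counter screen: CellTiter-Fluor signal in PXR-Luc HepG2 cells, 24hr compound exposure, 37C, 5% CO2.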

Experiment [7] in a line: Caspase-3/7 induction in HepG2 cells by small molecules, qHTS assay (AID 1346978). Note: nearly all actives have a fitted effect of over 15% in size. Note: potency is the fitted concentration of half-maximal effect. Put shortly:
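Caspase-3/7 induction was measured by Caspase-Glo 3/7 luminescence (30 min, room temperature) after a 17 hr compound exposure of wild-type HepG2 cells seeded at 2,000 per well and pre-incubated 5 hr.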

The nature of experiment [8]: qHTS assay to identify small molecule agonists of the progesterone receptor (PR) signaling pathway - cell viability counter screen (AID 1346799; calls by dose curve; note: nearly all actives have a fitted effect of over 45% in size; note: potency is the fitted concentration of half-maximal effect). The gist of the method: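 In parallel with the beta-lactamase readout, cytotoxicity toward PR-UAS-bla HEK293T cells was measured by CellTiter-Glo luminescence following 16 hr compound incubation in 2% charcoal-stripped FBS medium.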

Experiment [9] in a line: qHTS assay to identify small molecule agonists of the TGF-beta/Smad signaling pathway (AID 1346859; active = well fitted activation curve with a large enough effect in the signal ratio in the repeat runs, not every such curve was filed as active; the % refers to the signal ratio; note: series mostly up to about 77 µM). Put shortly:
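After overnight seeding, SBE-bla HEK 293T cells are dosed with compounds in DMSO and kept 5 hr at 37 C, 5% CO2. LiveBLAzer-type FRET substrate is then applied for 2 hr at room temperature.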

For experiment [10], the target named is Thyrotropin-releasing hormone receptor (Homo sapiens) (UniProt P34981). The experiment can be described thus: qHTS assay to identify small molecule antagonists of the thyrotropin-releasing hormone receptor (TRHR) signaling pathway (AID 1346877; active = well fitted inhibition curve with a large enough effect in the repeat runs, not every such curve was filed as active; note: series mostly up to about 51 µM). Put shortly: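 Cells (TRHR-HEK293) are plated and kept 18 h at 37 °C/5% CO2. A calcium-sensitive dye is added for 2 h, compound follows for 5 min at room temperature, and TRH is then given at 1 nM final.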

Experiment [11] is described as follows: Caspase-3/7 induction in CHO-K1 cells by small molecules, qHTS cell viability counter screen (AID 1346979). Note: nearly all actives have a fitted effect of over 35% in size. Note: potency is the fitted concentration of half-maximal effect. The gist of the method:
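Viability readout by fluorescence (CellTiter-Fluor) on wild-type CHO-K1 cells exposed for 16hr at 37C and 5% CO2 to compounds delivered in DMSO; reagent incubated 1hr before reading.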

Experiment [12] can be described thus: Caspase-3/7 induction in HepG2 cells by small molecules, qHTS cell viability counter screen (AID 1346981). Note: nearly all actives have a fitted effect of over 30% in size. Note: potency is the fitted concentration of half-maximal effect. Put shortly:
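Steps: seed 2,000 HepG2 cells per well; incubate 5 hr at 37 C; pin-add compounds in DMSO; incubate 16 hr; add CellTiter-Fluor; after 1 hr at 37 C and 5% CO2, read fluorescence.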

The target in experiment [13] is Nuclear receptor subfamily 1 group I member 2 (Homo sapiens) (UniProt O75469). The experiment can be described thus: Human pregnane X receptor (PXR) small molecule agonists, qHTS assay (AID 1346982). Note: nearly all actives have a fitted effect of over 35% in size. Note: potency is the fitted concentration of half-maximal effect. Put shortly:
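Agonist mode qHTS: PXR-Luc HepG2 cells plated 5 hr before DMSO-dissolved compounds were pinned in, cultured 24 hr at 37 C, 5% CO2; ONE-Glo luminescence readout.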

Experiment [14] concerns the target Acetylcholinesterase (Homo sapiens) (UniProt P22303). The experiment can be described thus: Acetylcholinesterase (AChE) small molecule antagonists: colormetric cell-based qHTS assay (AID 1347395; calls by dose curve; note: nearly all actives have a fitted effect of over 30% in size). Put shortly:
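Homogeneous whole-cell format. SH-SY5Y cells seeded overnight, dosed with compound (30 min, 37 C, 5% CO2), then given DTNB/acetylthiocholine cocktail for 90 min at 37 C; colorimetric signal.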

A short description of experiment [15]: Caspase-3/7 induction in CHO-K1 cells by small molecules, qHTS assay (AID 1346980). Note: nearly all actives have a fitted effect of over 15% in size. Note: potency is the fitted concentration of half-maximal effect. Put shortly:
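Luminescent Caspase-Glo 3/7 read (30min, room temperature) quantified apoptosis induction. Cells were wild-type CHO-K1, treated with compound for 17hr at 37 C and 5% CO2.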

The target of experiment [16] is Thyrotropin-releasing hormone receptor (Homo sapiens) (UniProt P34981). The experiment can be described thus: qHTS assay to identify small molecule agonists of the thyrotropin-releasing hormone receptor (TRHR) signaling pathway (AID 1346891; calls by dose curve;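 note: HEK293 cells expressing TRHR with calcium dye readout; series mostly up to about 58 µM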). Put shortly:
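Compounds were tested as agonists at 15 concentrations, in triplicate, on TRHR-Hek293 cells; calcium-sensitive dye fluorescence was recorded for 3 min following addition.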

Several values for one entry are separate records, joined by “and”; a condition that tells them apart may be missing. Equal entries are not always repeated. Results filed as inconclusive are left out. The source holds several records for some structures; these can differ, active in one and inactive in another. Activity calls are given as the source filed them. Unless noted, calls come from the whole dose curve; as a rule, active = well fitted curve in the direction sought with a large enough effect in the repeat runs; inconclusive = weak or mixed curves; inactive = no such curve, though single readings can be large; an effect the other way counts as inactive or inconclusive.

Sequence of Thyrotropin-releasing hormone receptor (Homo sapiens) (P34981 whole entry, looked up): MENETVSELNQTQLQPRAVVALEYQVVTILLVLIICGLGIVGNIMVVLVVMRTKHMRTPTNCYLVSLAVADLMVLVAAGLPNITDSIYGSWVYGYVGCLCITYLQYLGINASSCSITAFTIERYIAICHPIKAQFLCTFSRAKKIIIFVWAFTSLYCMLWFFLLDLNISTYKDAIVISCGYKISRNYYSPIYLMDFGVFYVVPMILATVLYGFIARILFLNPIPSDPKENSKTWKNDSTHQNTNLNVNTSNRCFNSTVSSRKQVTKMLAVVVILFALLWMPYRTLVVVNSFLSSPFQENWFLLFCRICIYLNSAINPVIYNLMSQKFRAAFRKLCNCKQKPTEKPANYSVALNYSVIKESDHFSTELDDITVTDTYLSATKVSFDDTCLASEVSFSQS
Sequence of Nuclear receptor subfamily 1 group I member 2 (Homo sapiens) (O75469 whole entry, looked up): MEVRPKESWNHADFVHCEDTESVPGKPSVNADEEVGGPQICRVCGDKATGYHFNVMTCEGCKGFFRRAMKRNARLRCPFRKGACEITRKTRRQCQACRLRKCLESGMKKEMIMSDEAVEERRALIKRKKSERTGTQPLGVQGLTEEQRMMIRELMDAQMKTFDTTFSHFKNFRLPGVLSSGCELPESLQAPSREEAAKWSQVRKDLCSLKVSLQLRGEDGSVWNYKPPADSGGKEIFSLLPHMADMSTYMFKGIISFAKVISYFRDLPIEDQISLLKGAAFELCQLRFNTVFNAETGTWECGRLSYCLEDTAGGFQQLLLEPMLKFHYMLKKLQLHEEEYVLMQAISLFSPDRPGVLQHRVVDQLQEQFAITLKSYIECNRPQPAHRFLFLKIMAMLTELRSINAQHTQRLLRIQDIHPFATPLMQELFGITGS
Sequence of Acetylcholinesterase (Homo sapiens) (P22303 whole entry, looked up): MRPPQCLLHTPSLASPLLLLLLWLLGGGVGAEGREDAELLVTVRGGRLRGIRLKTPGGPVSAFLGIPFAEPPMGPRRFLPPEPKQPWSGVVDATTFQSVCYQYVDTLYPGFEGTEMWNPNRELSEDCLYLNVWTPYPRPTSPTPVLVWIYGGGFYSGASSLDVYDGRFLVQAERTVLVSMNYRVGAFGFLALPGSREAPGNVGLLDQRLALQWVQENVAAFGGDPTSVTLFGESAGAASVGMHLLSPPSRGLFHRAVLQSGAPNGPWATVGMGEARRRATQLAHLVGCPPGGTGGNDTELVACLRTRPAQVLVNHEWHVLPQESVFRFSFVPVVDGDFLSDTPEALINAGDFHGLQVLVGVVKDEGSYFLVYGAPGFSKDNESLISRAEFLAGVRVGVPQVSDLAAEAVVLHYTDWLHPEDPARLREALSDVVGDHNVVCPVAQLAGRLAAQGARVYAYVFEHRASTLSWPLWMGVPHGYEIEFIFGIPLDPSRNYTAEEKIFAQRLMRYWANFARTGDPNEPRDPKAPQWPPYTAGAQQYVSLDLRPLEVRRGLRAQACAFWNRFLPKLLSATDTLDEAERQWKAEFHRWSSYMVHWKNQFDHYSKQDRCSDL
Sequence of Progesterone receptor (Homo sapiens) (P06401 whole entry, looked up): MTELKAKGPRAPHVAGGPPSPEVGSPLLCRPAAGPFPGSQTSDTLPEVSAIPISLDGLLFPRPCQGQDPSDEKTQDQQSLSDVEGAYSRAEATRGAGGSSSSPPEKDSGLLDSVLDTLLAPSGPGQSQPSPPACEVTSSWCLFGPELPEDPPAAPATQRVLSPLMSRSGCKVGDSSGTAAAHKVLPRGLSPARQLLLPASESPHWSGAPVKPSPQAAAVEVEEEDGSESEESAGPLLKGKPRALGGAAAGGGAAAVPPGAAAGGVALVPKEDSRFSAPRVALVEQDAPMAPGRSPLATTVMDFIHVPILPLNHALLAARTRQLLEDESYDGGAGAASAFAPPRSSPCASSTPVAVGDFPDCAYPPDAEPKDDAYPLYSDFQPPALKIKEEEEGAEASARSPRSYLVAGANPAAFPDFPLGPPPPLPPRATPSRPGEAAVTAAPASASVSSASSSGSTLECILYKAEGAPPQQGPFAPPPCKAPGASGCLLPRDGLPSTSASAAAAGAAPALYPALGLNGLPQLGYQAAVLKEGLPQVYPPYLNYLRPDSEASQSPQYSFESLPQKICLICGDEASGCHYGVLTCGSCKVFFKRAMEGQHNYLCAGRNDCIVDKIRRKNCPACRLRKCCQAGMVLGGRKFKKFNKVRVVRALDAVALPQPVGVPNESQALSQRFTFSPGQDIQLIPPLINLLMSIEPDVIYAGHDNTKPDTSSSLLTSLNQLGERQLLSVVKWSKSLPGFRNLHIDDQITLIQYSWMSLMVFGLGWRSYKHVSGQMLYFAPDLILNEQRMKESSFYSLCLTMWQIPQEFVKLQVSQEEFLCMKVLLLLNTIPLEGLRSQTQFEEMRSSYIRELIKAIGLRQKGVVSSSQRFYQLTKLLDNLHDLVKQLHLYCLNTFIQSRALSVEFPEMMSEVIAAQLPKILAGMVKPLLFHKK

For the compound `CC(=O)NNc1ccccc1`, the Potency entry in [1], in experiment [2], in [4], in [5], in experiment [6] and in [7] was “inactive” in each case. Moreover, the Potency in experiment [3] is 30.4 µM (active).

For the compound `OCCSSCCO`, the Potency result in experiment [1], in experiment [2], in [8], in experiment [5], in experiment [10] and in experiment [6] was “inactive” in each case. In addition, the Potency result in [7], in experiment [11], in experiment [12], in [13] and in experiment [14] was “inactive” each time. The compound was called inactive in experiment [9].

Turning to `CCCSP(=S)(OCC)Oc1ccc(SC)cc1` (configuration not stated), the Potency entry in experiment [1], in [2], in experiment [8], in [4], in experiment [5] and in [6] was “inactive” in each case. For the same compound, the Potency result in experiment [7], in experiment [15], in [12] and in experiment [14] was “inactive” throughout. Besides, in [9], the call was inactive. The Potency in experiment [13] was 17.2 µM (active).

With `CC(O)CN1CCN(CC(=O)[O-])CCN(CC(=O)[O-])CCN(CC(=O)[O-])CC1.[Gd+3]` (configuration not stated), the Potency result in [1], in experiment [3], in experiment [8], in experiment [10], in experiment [6] and in experiment [7] was “inactive” in each case. Also, the Potency entry in [15], in experiment [12], in experiment [13] and in experiment [14] was “inactive” in each case. Besides, the call in [9] and in [16] was inactive.

Consider `O=C(O)C(F)(F)C(F)(F)C(F)(F)C(F)(F)C(F)(F)C(F)(F)C(F)(F)C(F)(F)F`, for which the Potency entry in experiment [1], in experiment [2], in experiment [4], in experiment [10], in [6] and in experiment [7] was “inactive” each time. Further, the Potency entry in [11] and in experiment [14] was “inactive” each time. Moreover, the outcome in [9] and in experiment [16] was inactive. Also, the Potency in experiment [13] is 21.7 µM (active).

As for `CCC(C)(C)c1ccc(O)c(C(C)(C)CC)c1`, the Potency result in [1], in experiment [4], in experiment [10], in experiment [12] and in experiment [14] was “inactive” throughout. For the same compound, the Potency was 60.4 µM (active) and 30.6 µM (active) in experiment [3]; 24.3 µM (active) in experiment [8]; 30.6 µM (active) in experiment [6]; 21.7 µM (active) in [7]; 48 µM (active) and 27.3 µM (active) in experiment [11]; “inactive and 17.2 µM (active)” in [15]. Besides, the Potency in [13] was 27 µM (active) and inactive. The result in experiment [9] was inactive.

Regarding `Cc1cccc(C)c1NC1=NCCCS1`, the Potency result in [1], in experiment [2], in [4], in experiment [5], in experiment [10] and in experiment [6] was “inactive” throughout. Also, the Potency entry in [7], in experiment [11], in experiment [15], in experiment [12], in [13] and in experiment [14] was “inactive” each time. For the same compound, in experiment [16], the compound was called inactive.

Regarding `NC(=S)c1c(Cl)cccc1Cl`, the Potency result in experiment [1], in experiment [3], in experiment [8], in experiment [4], in experiment [5] and in experiment [6] was “inactive” each time. Also, the Potency entry in experiment [7], in experiment [11], in experiment [15], in experiment [12], in [13] and in experiment [14] was “inactive” each time. The compound was called inactive in [9].

Consider `CC(Oc1cc(Cl)c(Cl)cc1Cl)C(=O)O` (configuration not stated), for which the Potency result in experiment [1], in experiment [3], in experiment [4], in experiment [5], in experiment [10] and in [6] was “inactive” each time. In addition, the Potency entry in experiment [7], in experiment [11], in experiment [15], in experiment [12] and in experiment [14] was “inactive” each time. Also, the Potency in experiment [8] is 48.7 µM (active). For the same compound, the compound was called inactive in experiment [16].

With `Cc1nc2ccccc2c(=O)n1-c1ccccc1Cl`, the Potency result in experiment [2], in experiment [3], in [8], in experiment [5], in experiment [10] and in experiment [7] was “inactive” throughout. For the same compound, in experiment [14], the Potency entry was “inactive”. Also, the compound was classed as inactive in experiment [9]. For the same compound, the Potency was 26.7 µM (active) in [11], 26.7 µM (active) in experiment [12] and 21.2 µM (active) in experiment [13].
